# Reference: PubChem BioAssay (NCI)
# Compounds without any hit were thinned out: in the full panel of roughly 83,000, 20% have a hit.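 Treatment: one concentration, 48 hours, 96-well format. Scoring: percent growth, with anything below 10 considered active.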 Values without a mark were called inactive. The source made the active and inactive calls.
# Key:
# Experiment in all cases: NCI-60 one-dose screen, 48 h (100 = growth as untreated, 0 = no growth, -100 = all killed)
# Conditions in all cases: 10 µM unless noted
# SR leukemia = test system: SR leukemia
# RPMI-8226 leukemia = test system: RPMI-8226 leukemia
# OVCAR-8 ovarian = test system: OVCAR-8 ovarian
# OVCAR-5 ovarian = test system: OVCAR-5 ovarian
# OVCAR-4 ovarian = test system: OVCAR-4 ovarian
# SK-OV-3 ovarian = test system: SK-OV-3 ovarian
# IGROV1 ovarian = test system: IGROV1 ovarian
# OVCAR-3 ovarian = test system: OVCAR-3 ovarian
# HS 578T breast = test system: HS 578T breast
# NCI/ADR-RES ovarian = test system: NCI/ADR-RES ovarian
Structure (SMILES),growth (SR leukemia),growth (RPMI-8226 leukemia),growth (OVCAR-8 ovarian),growth (OVCAR-5 ovarian),growth (OVCAR-4 ovarian),growth (SK-OV-3 ovarian),growth (IGROV1 ovarian),growth (OVCAR-3 ovarian),growth (HS 578T breast),growth (NCI/ADR-RES ovarian)
NS(=O)(=O)c1ccc(C(=O)N=Nc2c(O)[nH]c3ccc(Cl)cc23)cc1,95.3%,98.5%,95%,110%,99.7%,108%,98.1%,113%,99.5%,102%
COc1cc2ncnc(Nc3ccc(S(=O)(=O)Nc4nccs4)cc3)c2cc1OCCCN1CCCC1,99.1%,107%,99.7%,109%,110%,98.6%,110%,109%,110%,108%
COC(=O)/C=C1/SC(=NCc2ccccc2)N(CCc2c[nH]c3ccccc23)C1=O,29.8%,52.4%,67.6%,110%,78.1%,111%,92.1%,79.1%,79.7%,80.6%
CN1C(=O)N2CN3CCCN(C3)CN3C(=S)NC1C23 (stereo not given),97.4%,93.6%,101%,109%,102%,93.3%,104%,107%,101%,109%
N#Cc1ccccc1-c1ccc(CN2C(=O)S/C(=C\c3ccc(Br)cc3)C2=O)cc1,89.3%,103%,101%,101%,90.2%,94.3%,98.3%,112%,92.3%,94.1%
Cc1ccc(C(=O)c2ccc(CC(=O)N/N=C/c3cccc(O)c3O)n2C)cc1,8.86% (active),35.1%,38.6%,72.6%,29.1%,68%,51.2%,23.5%,87.4%,19.2%
O=C(N/N=C/c1ccc(Cl)cc1)c1ccc(NC(=O)c2ccccn2)cc1,43.3%,62.1%,46.1%,67.6%,-77.6% (active),53.9%,30.9%,0.827% (active),53.9%,53.2%
CC(C)CCC[C@@H](C)[C@H]1CC[C@H]2[C@@H]3CC=C4c5sc(Nc6cc(C(F)(F)F)cc(C(F)(F)F)c6)nc5CC[C@]4(C)[C@H]3CC[C@]12C,106%,106%,89.2%,106%,100%,89.2%,97.7%,102%,102%,102%
COc1ccc(-c2cc(-c3cc(OC)ccc3OC)nc(SCC(C)=O)c2C#N)cc1,32.1%,33.2%,80.8%,84.1%,69.6%,59.9%,83.9%,66.4%,76.1%,52.1%
CCN(CC)C(=O)CC1=C(C)/C(=C/c2[nH]c(-c3ccc[nH]3)cc2OC)N=C1C,-30% (active),13.7%,16.1%,51.4%,43.9%,22.4%,30.6%,11.1%,10.9%,18.3%
CC1=C2[C@@H](CC1)[C@]1(C)O[C@@](C3CCNCC3)(C[C@H]1OC(=O)CO)[C@H]2OC(=O)/C=C/c1ccccc1,33.1%,82.3%,84.3%,99.4%,82.9%,106%,80.3%,93.9%,58.4%,90.3%
O=C(CN1C(=O)S/C(=C\C(Cl)=C\c2ccccc2)C1=O)NC1CCS(=O)(=O)C1 (stereo not given),14.2%,21.7%,47.1%,110%,78.7%,106%,41.3%,19.4%,87.4%,84%
CNC(=O)NCC1OC(n2cnc3c(NC(=O)Nc4ccccc4)ncnc32)C2OC(=O)CC12 (stereo not given),90.3%,105%,96.4%,96.8%,106%,102%,92.3%,91.7%,105%,96.8%
O=c1cc(-c2ccccc2)nc(SCc2nc3cc(Cl)c(Cl)cc3[nH]2)[nH]1,6.56% (active),114%,104%,95.2%,101%,92.4%,101%,106%,105%,97%
COC12C=C/C(=C(/C(=O)OCCSc3ccnn3C)C(=O)CCCCCCCCC3(OC)C=C/C(=C(/C(=O)OCCSc4ccnn4C)C(=O)CCCCCCCC1)O3)O2,-7.77% (active),-8.92% (active),17.3%,37%,20.4%,75.1%,-3.71% (active),5.79% (active),39.4%,25.2%
CC(C)(C)CC(C)(C)Nc1c(-c2c(O)c3ccccc3oc2=O)nc2sc3ccccc3n12,30.3%,8.98% (active),22.2%,66.9%,41.9%,30.4%,29.5%,55.2%,30.1%,40.1%
COc1ccc(CN2C(=O)OC(C)(COC(C)=O)C2=O)cc1 (stereo not given),94%,103%,104%,97.2%,104%,97.3%,107%,112%,108%,109%
CCCCCc1ccc(S(=O)(=O)Nc2ccc3nc(N)oc3c2)cc1,31.1%,38.4%,53.8%,99.5%,27.3%,81.8%,68.4%,64.5%,73.9%,53%
CC(=O)O[C@H]1CC[C@]2(C)[C@H]3CC=C4[C@@H]5CC(C)(C)CC[C@]5(C(=O)N5CCN(CCC#N)CC5)CC[C@@]4(C)[C@]3(C)CC[C@H]2C1(C)C,13.7%,13.3%,29.6%,70.6%,-44.1% (active),60.6%,39.1%,-9.23% (active),61.2%,48.8%
Cc1ccc2c(/C=C/C(=O)c3cc(CN4CCOCC4)c(O)c4nc(C)ccc34)cc(CN3CCOCC3)c(O)c2n1,6.56% (active),2.37% (active),11.1%,0.618% (active),-74.3% (active),-1.75% (active),2.95% (active),-13.2% (active),29.6%,8.34% (active)
CCCOC(=O)Nc1nc2ccc(SCC)cc2s1,25.9%,85.1%,94.7%,102%,94.2%,95.8%,89.5%,76.9%,93.4%,50.5%
CCOC(=O)C/C(=N\Nc1cc(=O)[nH]c2ccc(OC)cc12)C(=O)OCC,67%,68.5%,103%,96.6%,101%,121%,92.4%,109%,91.8%,103%
ClCCn1cnc2c(SCc3ccccc3)ncnc21,43.6%,50.9%,41.8%,101%,81.8%,62.5%,133%,73.4%,62.8%,57.1%
O=c1oc2c(cc1-c1ccccc1)c[n+]([O-])c1ccccc21,103%,98.2%,94.9%,102%,98.6%,104%,102%,112%,99.9%,109%
N#Cc1c(-c2ccccc2)nc2c(c(-c3ccc(Cl)cc3)nn2-c2ccccc2)c1-c1ccc([N+](=O)[O-])cc1,63.4%,101%,98.5%,99.9%,109%,102%,103%,126%,104%,101%
COc1ccccc1/C=C/C(=O)Nc1ccc(F)cc1,95%,85.4%,100%,108%,86.8%,81.5%,83.2%,104%,104%,101%
O=C1C=C(SCCO)C(=O)c2ccccc21,-16.1% (active),12.9%,28.9%,87.7%,39.1%,105%,68.6%,-3.21% (active),2.8% (active),4.12% (active)
